From PubChem BioAssay (NCI)
About 83,000 compounds went through this panel and 20% of them were active in at least one assay; those are over-represented in the sample as a whole.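 Cells were grown in 96-well plates and exposed to the test compound at a single concentration for 48 hours; results are reported as percent growth, with values below 10 considered active.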 Values without a mark were called inactive. Activity calls are given as the source filed them.

Each molecule was assayed on EKVX NSCLC (assay: NCI-60 one-dose screen, 48 h (100 = growth as untreated, 0 = no growth, -100 = all killed)). Details: 10 µM unless noted.

| SMILES | growth |
| --- | --- |
| COc1cc(/C=C/C(=O)c2ccc(Nc3ncnc4ccccc34)cc2)cc(OC)c1 | 79.3% |
| COc1ccc(C(=O)c2cc3c(N)c(C(=O)Nc4cccc(OC)c4)sc3nc2C)cc1 | 35.3% |
| CCC(C)N(CCNc1cc(OC)cc2cccnc12)CCC(C)C (stereo unspecified) | 92.2% |
| S=c1[nH]cccc1-c1nnc2n1Nc1nc3ccccc3cc1CS2 | 97.1% |
| NC(=O)C1(N2CCCCC2)CCN(CCCC(=O)c2ccc(F)cc2)CC1 | 59.2% |
| O=S(=O)(c1cccc(NC2=Nc3cccc4cccc2c34)c1)N1CCCC1 | 62% |
| OC1(c2ccc(Cl)c(C(F)(F)F)c2)CCN(CCCC(c2ccc(F)cc2)c2ccc(F)cc2)CC1 | -9.88% (active) |
| O=c1[nH]nc(-c2ccc(Br)cc2)cc1Cc1ccc(O)cc1 | 51.7% |
| N/C(=N\N=C\c1cc2ccccc2s1)N/N=C/c1cc2ccccc2s1 | 95.6% |
| COc1ccc(C(=O)c2cc3c(N)c(C(=O)Nc4ccc(Br)cc4)sc3nc2C)cc1 | 83.1% |
| CC1=NNC(=O)C1CCC(=O)N/N=C(\C)c1ccc2ccccc2c1 (stereo unspecified) | 154% |
| O=C(O)c1cn(C2CC2)c2cc(N3CCN(C(=O)C[n+]4cccc5ccccc54)CC3)c(F)cc2c1=O | 102% |
| COc1ccc(Cn2nc(-c3ccccc3)c3c2CCc2cnoc2-3)cc1 | 65.9% |
| O=C(O)CNC(=O)CN1C(=O)c2ccccc2C1=O | 103% |
| O=C1CCCCCCCCC(O)C(O)CCCC(c2cccs2)O1 (stereo unspecified) | 82.2% |
| CC1CCN(C(=O)OCc2nc3nc(Cl)nc(N4CCOCC4)c3[nH]2)CC1 | 40.4% |
| COc1cc(C2CC(c3cccc(Nc4ccncc4)c3)=NN2c2cc(Cl)cc(Cl)c2)cc(OC)c1OC (stereo unspecified) | 65.8% |
| COC(=O)Nc1ccc(NC(=O)OC)cc1 | 103% |
| COc1ccc(C(=O)c2cc3c(N)c(C(=O)Nc4cccc(Cl)c4C)sc3nc2C)cc1 | 39.6% |

| SMILES | growth |
| --- | --- |
| COc1ccc(-c2nc(SC)nc(N3CCOCC3)c2C#N)cc1 | 97.7% |
| CC(=O)NCCCS(=O)(=O)O | 98.6% |
| Cn1c(COC(=O)NCCN2CCOCC2)nc2c(N3CCOCC3)nc(-c3ccccc3)nc21 | -62.6% (active) |
| CC(C)Sc1nc(NN)c(C#N)c(-c2ccccc2)n1 | 94.1% |
| COc1ccc(-c2nc(SCC(C)C)nc(N/N=C(/C)c3ccc(OC)c(OC)c3)c2C#N)cc1 | 89.5% |
| COc1cc2nnn3c4ncccc4c(N=O)c3c2cc1OC | 106% |
| COc1ccccc1-c1c(-c2ccc(Cl)cc2)c2cc3c(cc2[nH]c1=O)OCCO3 | 53.6% |
| O=S(=O)(NCCNc1nccc(-c2c(-c3ccc(F)c(O)c3)nc3sccn23)n1)c1ccccc1 | 101% |
| CC(C)(O)C1CCCN1C(=O)c1ccccc1I (stereo unspecified) | 97.7% |
| O=C(OCc1nc2nc(Cl)nc(N3CCOCC3)c2[nH]1)n1ccnc1 | 62.1% |
| Cc1c([N+](=O)[O-])cc(C(C)(C)C)cc1[N+](=O)[O-] | 98.6% |
| O=C(N/N=C/c1ccc(F)cc1)c1ccccc1Nc1cccc(C(F)(F)F)c1 | 102% |
| COc1cccc(/C=C2\COc3ccc(-c4ccccc4)cc3C2=O)c1 | 99.9% |
| CN1CCN(c2cc(F)c(NC3=C(Cl)C(=O)c4ncccc4C3=O)c(F)c2)CC1 | -82.7% (active) |
| Cc1cc(NC(=O)c2cnc(N3CCN(CCOCCOCCOCCOCCC(=O)N[C@H](C(=O)N4C[C@H](O)C[C@H]4C(=O)N[C@@H](C)c4ccc(-c5scnc5C)cc4)C(C)(C)C)CC3)cn2)c2ncccc2c1 | 60% |
| COc1ccc(-c2ncc(-c3ccccc3)[nH]2)cc1OC | 106% |
| O=C(CN1CCOCC1)Nc1ccc2ncnc(Nc3ccc(Oc4cccc(F)c4)c(Cl)c3)c2c1 | 29.8% |
| O=C1Nc2c(ccc(Cl)c2Cl)/C1=C/c1ccc(F)cc1 | 60.2% |
| COc1ccc(-c2nc(N/N=C/c3c[nH]c4ccccc34)nc(N3CCOCC3)c2C#N)cc1 | 99.8% |

Each molecule was assayed on SN12C renal in the same assay as above. Details: 10 µM unless noted.

| SMILES | growth |
| --- | --- |
| COc1cc(/C=C/C(=O)c2ccc(Nc3ncnc4ccccc34)cc2)cc(OC)c1 | 71.3% |
| COc1ccc(C(=O)c2cc3c(N)c(C(=O)Nc4cccc(OC)c4)sc3nc2C)cc1 | 28.1% |
| CCC(C)N(CCNc1cc(OC)cc2cccnc12)CCC(C)C (stereo unspecified) | 93.5% |
| S=c1[nH]cccc1-c1nnc2n1Nc1nc3ccccc3cc1CS2 | 98.8% |
| NC(=O)C1(N2CCCCC2)CCN(CCCC(=O)c2ccc(F)cc2)CC1 | 43.3% |
| O=S(=O)(c1cccc(NC2=Nc3cccc4cccc2c34)c1)N1CCCC1 | 72.2% |
| OC1(c2ccc(Cl)c(C(F)(F)F)c2)CCN(CCCC(c2ccc(F)cc2)c2ccc(F)cc2)CC1 | -91.3% (active) |
| O=c1[nH]nc(-c2ccc(Br)cc2)cc1Cc1ccc(O)cc1 | 90.5% |
| N/C(=N\N=C\c1cc2ccccc2s1)N/N=C/c1cc2ccccc2s1 | 96.9% |
| COc1ccc(C(=O)c2cc3c(N)c(C(=O)Nc4ccc(Br)cc4)sc3nc2C)cc1 | 84.4% |
| CC1=NNC(=O)C1CCC(=O)N/N=C(\C)c1ccc2ccccc2c1 (stereo unspecified) | 102% |
| O=C(O)c1cn(C2CC2)c2cc(N3CCN(C(=O)C[n+]4cccc5ccccc54)CC3)c(F)cc2c1=O | 33.1% |
| COc1ccc(Cn2nc(-c3ccccc3)c3c2CCc2cnoc2-3)cc1 | 76.8% |
| O=C(O)CNC(=O)CN1C(=O)c2ccccc2C1=O | 99.1% |
| O=C1CCCCCCCCC(O)C(O)CCCC(c2cccs2)O1 (stereo unspecified) | 106% |
| CC1CCN(C(=O)OCc2nc3nc(Cl)nc(N4CCOCC4)c3[nH]2)CC1 | -61.4% (active) |
| COc1cc(C2CC(c3cccc(Nc4ccncc4)c3)=NN2c2cc(Cl)cc(Cl)c2)cc(OC)c1OC (stereo unspecified) | 9.72% (active) |
| COC(=O)Nc1ccc(NC(=O)OC)cc1 | 104% |
| COc1ccc(C(=O)c2cc3c(N)c(C(=O)Nc4cccc(Cl)c4C)sc3nc2C)cc1 | 20.3% |

| SMILES | growth |
| --- | --- |
| COc1ccc(-c2nc(SC)nc(N3CCOCC3)c2C#N)cc1 | 96.5% |
| CC(=O)NCCCS(=O)(=O)O | 88.3% |
| Cn1c(COC(=O)NCCN2CCOCC2)nc2c(N3CCOCC3)nc(-c3ccccc3)nc21 | -81.2% (active) |
| CC(C)Sc1nc(NN)c(C#N)c(-c2ccccc2)n1 | 98.8% |
| COc1ccc(-c2nc(SCC(C)C)nc(N/N=C(/C)c3ccc(OC)c(OC)c3)c2C#N)cc1 | 76.1% |
| COc1cc2nnn3c4ncccc4c(N=O)c3c2cc1OC | 81.4% |
| COc1ccccc1-c1c(-c2ccc(Cl)cc2)c2cc3c(cc2[nH]c1=O)OCCO3 | 85.4% |
| O=S(=O)(NCCNc1nccc(-c2c(-c3ccc(F)c(O)c3)nc3sccn23)n1)c1ccccc1 | 64.1% |
| CC(C)(O)C1CCCN1C(=O)c1ccccc1I (stereo unspecified) | 95% |
| O=C(OCc1nc2nc(Cl)nc(N3CCOCC3)c2[nH]1)n1ccnc1 | 8.48% (active) |
| Cc1c([N+](=O)[O-])cc(C(C)(C)C)cc1[N+](=O)[O-] | 99.7% |
| O=C(N/N=C/c1ccc(F)cc1)c1ccccc1Nc1cccc(C(F)(F)F)c1 | 102% |
| COc1cccc(/C=C2\COc3ccc(-c4ccccc4)cc3C2=O)c1 | 31.4% |
| CN1CCN(c2cc(F)c(NC3=C(Cl)C(=O)c4ncccc4C3=O)c(F)c2)CC1 | -97.5% (active) |
| Cc1cc(NC(=O)c2cnc(N3CCN(CCOCCOCCOCCOCCC(=O)N[C@H](C(=O)N4C[C@H](O)C[C@H]4C(=O)N[C@@H](C)c4ccc(-c5scnc5C)cc4)C(C)(C)C)CC3)cn2)c2ncccc2c1 | -2.01% (active) |
| COc1ccc(-c2ncc(-c3ccccc3)[nH]2)cc1OC | 100% |
| O=C(CN1CCOCC1)Nc1ccc2ncnc(Nc3ccc(Oc4cccc(F)c4)c(Cl)c3)c2c1 | 48.9% |
| O=C1Nc2c(ccc(Cl)c2Cl)/C1=C/c1ccc(F)cc1 | 98.3% |
| COc1ccc(-c2nc(N/N=C/c3c[nH]c4ccccc34)nc(N3CCOCC3)c2C#N)cc1 | 92.2% |
